# Screen size: about 280,000 compounds; about 2,600 (0.93%) were called active. Where a call stands in place of a potency, no number is given. Inconclusive results (about 8%) are left out. Calls come from the whole dose curve; as a rule, active = well fitted curve in the direction sought with a large enough effect; inconclusive = small, poorly fitted or top-dose-only effect; inactive = flat fitted curve, though single readings scatter. For the sample, actives were picked, then their nearest neighbours and some compounds at random.
# Test: Counterscreen qHTS for Inhibitors of Tau Fibril Formation, Fluorescence Polarization; note: nearly all actives have a fitted effect of over 55% in size
# Details: tau K18 P301L Alexa594 fluorescence, heparin fibrillization; series mostly up to 57.7 µM
# Summary of the method: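 Human tau K18 P301L (15 uM unlabeled, 0.24 uM Alexa 594-labeled) in 100 mM sodium acetate pH 7 with 20 uM heparin, 6 hr at 37 C. ThT 30 uM added, 1 hr ambient; Alexa 594 FP and total fluorescence read at 555/632 nm.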
# Potency is the fitted concentration of half-maximal effect; tags give direction and shape of the fitted curve or compound fluorescence and quenching.
row,SMILES,Potency
1,O=C(CCN1c2ccccc2Sc2ccccc21)Nc1ccccc1,11.2 µM [quencher] (active)
2,CCCCn1c(CNC(=O)C23CC4CC(CC(C4)C2)C3)nnc1SCC(=O)Nc1ccc(C)cc1,inactive
3,CC(C)c1ccc(S(=O)(=O)Nc2ccc(O)c(Sc3nc4ccccc4s3)c2)cc1,14.1 µM [quencher] (active)
4,Cc1cccc(NC(=O)CSc2ncc(-c3ccccc3)[nH]2)c1C,inactive
5,CC(NC(=O)COC(=O)c1ccc2c(c1)OCO2)c1ccccc1 (stereo not given),inactive
6,Cc1ccc2nc(/C(C#N)=C/c3ccc(-c4ccc(C(=O)OC(C)C)cc4)o3)[nH]c2c1,inactive
7,Oc1ccc(/C=N/NC2=NCCCCC2)c(O)c1,inactive
8,COc1ccc(-c2cc(-c3ccc(N)cc3)nc(N)c2C#N)cc1OC,28.2 µM [quencher] (active)
9,CCCCCn1c(=O)[nH]c2cc(C(=O)Nc3cc(C)cc(C)c3)ccc2c1=O,inactive
10,COc1ccc(S(=O)(=O)c2c(Nc3ccc(C)cc3)sc(C(=O)c3ccc(C)cc3)c2N)cc1,inactive
11,O=C(NCC(c1ccc2c(c1)OCO2)N1CCN(c2ccccc2)CC1)C(=O)Nc1ccccc1F (stereo not given),inactive
12,COc1ccc(NC(=O)C(=O)NCC(=O)Nc2cccc(C(F)(F)F)c2)cc1,inactive
13,CC(=O)OC1=C(C(C)=O)N(Cc2ccccc2)S(=O)(=O)c2ccccc21,inactive
14,CCn1c(C)c(C)c2cc(C(=O)NCCc3cc(OC)ccc3OC)ccc21,inactive
15,COc1cccc(CNC(=O)Cc2csc3nc(-c4ccccc4)cn23)c1,inactive
16,Cc1ccc(NC(=O)NC(C)c2c(-n3cccc3)sc(C)c2C)c(C)c1 (stereo not given),inactive
17,COc1ccc(CCNC(=O)Cn2c(=O)cc(C(F)(F)F)c3c(C)nn(C)c32)c(OC)c1,inactive
18,COc1cccc(N2CCN(C(=O)CCCCCn3c(=O)[nH]c4ccccc4c3=O)CC2)c1,inactive

row,SMILES,Potency
1,Cc1cccc(OCCSc2nc3ccccc3n2CC(=O)N2CCCCC2)c1C,inactive
2,COc1ccc(-c2c(C)cc3oc(=O)cc(-c4ccccc4)c3c2C)cc1F,inactive
3,COc1ccc(CCNC(=O)c2ccc3c(c2)nc(C)n3-c2ccc(Br)cc2)cc1OC,inactive
4,COc1ccc(OC)c(CCNC(=O)CCCn2c(=O)c3cccn3c3cccnc32)c1,inactive
5,COc1ccc(NC(=O)CCN2C(=O)/C(=C/c3ccc4c(c3)OCO4)SC2=S)cc1,inactive
6,Cc1ccc2nc(N3CCN(c4cccc(Cl)c4)CC3)c3nnnn3c2c1,inactive
7,COc1ccccc1Oc1nc(-c2cccnc2)nc2ccccc12,inactive
8,Cc1oc(-c2ccccc2)nc1Cn1c(SCc2cccc(C(F)(F)F)c2)nc2cccnc21,inactive
9,COc1ccc(/C=N/NC(=O)c2ccncc2)cc1CN1CCCc2ccccc21,14.1 µM [quencher] (active)
10,COc1ccccc1NC(=O)CSC1=Nc2ccccc2C2=NC(CC(=O)NCc3cccs3)C(=O)N12 (stereo not given),inactive
11,Cc1ccc(Nc2nc(-c3ccc(O)cc3O)cs2)nc1,8.91 µM [quencher] (active)
12,O=C1c2ccccc2C2=Nc3ccccc3SC(c3ccccc3F)C12 (stereo not given),5.62 µM [quencher] (active)
13,O=C(CCCN1C(=O)/C(=C\c2ccco2)SC1=S)Nc1cccc2ccccc12,inactive
14,C=C(C)COc1ccc(-c2n[nH]c(C)c2-c2ccccc2)c(O)c1,15.8 µM [quencher] (active)
15,Cc1ccc(NC(=O)CSc2nc3ccccc3c3nc(CCn4cncc4C)nn23)cc1F,inactive
16,CC1CCN(CCC(=O)Nc2ccccc2)CC1,inactive
17,Cc1cc(C)c2oc(-c3cccc(NC(=O)c4cccc(F)c4)c3C)nc2c1,inactive

# From PubChem BioAssay AID1463 (National Center for Advancing Translational Sciences (NCATS), 2008)
